PubChem BioAssay AID488969 (Vanderbilt High Throughput Screening Facility, 2010)
Whole data set: some 110,000 compounds, median “z-score” near -0.1, cut for the highest 2% near 2. Many of the other results were omitted from the sample, so the highest values are more common in it than they were. Activity calls are given as the source filed them.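 The calls were made as follows: active = z-score in the third read window above 3 or below -3; inactive = the rest.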

The molecules below were run against Metabotropic glutamate receptor 8 (Rattus norvegicus) (UniProt P70579) (assay: rat mGluR8 modulators via GIRK flux, primary screen, cell-based, thallium flux, HTS (AID 488969)). Settings: HEK293 rat mGluR8, GIRK (G protein-gated inwardly rectifying potassium channel) thallium flux, FluoZin2; at 10 µM; stronger effect = higher value; submaximal glutamate (EC20) added with thallium.
Sequence of Metabotropic glutamate receptor 8 (Rattus norvegicus) (P70579 whole entry, looked up): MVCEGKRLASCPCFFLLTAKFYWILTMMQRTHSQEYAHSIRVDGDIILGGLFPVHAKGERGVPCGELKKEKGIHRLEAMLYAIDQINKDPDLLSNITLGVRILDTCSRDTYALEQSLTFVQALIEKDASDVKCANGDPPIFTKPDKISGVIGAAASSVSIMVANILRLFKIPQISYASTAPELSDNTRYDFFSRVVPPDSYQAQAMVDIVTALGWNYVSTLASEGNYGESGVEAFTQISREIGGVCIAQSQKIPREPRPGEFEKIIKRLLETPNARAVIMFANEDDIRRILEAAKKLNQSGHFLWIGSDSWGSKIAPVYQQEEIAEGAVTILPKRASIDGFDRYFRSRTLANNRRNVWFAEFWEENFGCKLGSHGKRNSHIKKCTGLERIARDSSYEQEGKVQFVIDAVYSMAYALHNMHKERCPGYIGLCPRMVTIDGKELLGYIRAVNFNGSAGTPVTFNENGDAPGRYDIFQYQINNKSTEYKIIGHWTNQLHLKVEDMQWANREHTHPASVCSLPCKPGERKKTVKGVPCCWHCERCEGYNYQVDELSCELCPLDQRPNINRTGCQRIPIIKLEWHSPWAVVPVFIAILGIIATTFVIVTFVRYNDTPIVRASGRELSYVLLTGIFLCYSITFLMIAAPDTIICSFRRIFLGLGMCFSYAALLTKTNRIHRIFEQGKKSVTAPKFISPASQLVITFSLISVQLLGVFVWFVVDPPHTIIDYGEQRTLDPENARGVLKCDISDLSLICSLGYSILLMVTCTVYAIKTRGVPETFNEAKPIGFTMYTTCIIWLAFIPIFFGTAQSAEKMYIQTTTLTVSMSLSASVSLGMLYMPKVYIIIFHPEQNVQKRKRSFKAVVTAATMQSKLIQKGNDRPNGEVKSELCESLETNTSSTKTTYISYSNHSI

Structure (SMILES) | z-score
O=C(N/N=C/c1ccco1)c1cc([N+](=O)[O-])cc([N+](=O)[O-])c1 | 0.778
CCc1ccccc1N1C(=O)c2ccccc2S1(=O)=O | -0.409
CCOC(=O)C1=C(C)NC(=O)NC1c1cccnc1 (centres undefined) | 0.62
CC(C)Oc1ccc(C2CC(=O)N(c3ccccc3)C2=O)cc1 (centres undefined) | 2.33
CN1CCC(=NNC(=O)C(=O)NC2CCCCC2)CC1 | 2.04
CCOC(=O)Cc1nnc(Nc2cccc(C)c2)c2ccccc12 | -0.988
O=C(Nc1nsc(-c2ccccc2)n1)c1cccs1 | -0.31
O=C(NC1(C(F)(F)F)NC(=O)N(Cc2cccnc2)C1=O)c1ccccc1 (centres undefined) | 1.13
COc1ccc(CCn2c(N)c(S(=O)(=O)c3cccs3)c3nc4ccccc4nc32)cc1OC | -0.349
Cc1ccc(Nc2cc(C)nn2-c2nc(C)cc(C)n2)cc1 | 0.547
Cc1csc(NC(=O)C2CCCN(S(=O)(=O)c3cnc[nH]3)C2)n1 (centres undefined) | 0.36
Cc1cc(C)n(-c2nc3ccccc3c(=O)n2OCC(N)=O)n1 | -0.254
CCN(CC)CCN1C(=O)c2oc3ccccc3c(=O)c2C1c1ccc(F)cc1 (centres undefined) | 4.39 (active)
COc1ccc(NC(=S)NNC(=O)c2ccccc2OC(F)F)cc1 | 0.204
Cc1ccc(C(=O)Nc2nc(-c3ccccc3)c(-c3ccccc3)o2)cc1 | 3.53 (active)
CCC(C)NC(=O)c1ccccc1C(=O)NC(C)CC (centres undefined) | 0.631
CC(C)n1c(-c2ccccc2F)n[nH]c1=S | 0.0711

Structure (SMILES) | z-score
CSCSC1=C(C#N)C(c2ccccc2Cl)C(C(C)=O)=C(C)N1 (centres undefined) | -2.68
Cc1ccc(/C=N/n2c(C3CCCCC3)n[nH]c2=S)s1 | 0.644
Cc1ccc(Oc2ncnc3sccc23)cc1 | 0.102
CS(=O)(=O)N1N=C(c2ccc3nccnc3c2)CC1c1ccccc1 (centres undefined) | -0.111
CC(C)(C)c1csc(NC(=O)c2ccc3nccnc3c2)n1 | 5.29 (active)
Cc1cc(Cl)ccc1OCC(=O)NC1CCCC1 | 0.0341
Cc1nc2c(C)cccc2cc1C(=O)N/N=C/c1cccc([N+](=O)[O-])c1 | -0.361
O=C(CCC1CCCC1)N1CCN(C(=O)c2ccco2)CC1 | 2.43
Cc1cc(C(=O)Nc2ccc(S(=O)(=O)Nc3onc(C)c3C)cc2)c(C)o1 | 0.0164
COc1ccc(/C=N\N=C2/SC(CC(=O)O)C(=O)N2c2ccc(O)cc2)cc1OC (centres undefined) | -0.0449
O=C(NC(=S)Nc1cccc(Cl)c1N1CCCC1)c1ccc(-c2cccc([N+](=O)[O-])c2)o1 | 4.93 (active)
CCCOC(=O)c1ccc(NC(=O)Oc2ccccc2)cc1 | 0.454
Cc1ccc(NCCC(=O)c2ccc(Cl)cc2)cc1 | -0.27
CC(OC(=O)c1nsc(Cl)c1Cl)C(=O)NC(C)(C)C (centres undefined) | 0.181
Cc1ccc(CNC(=O)C2C3C=CC4(CN(Cc5cccnc5)C(=O)C24)O3)cc1 (centres undefined) | -0.0986
COc1ccc(C2CC(=O)C=C(NCCC(C)C)C2)cc1 (centres undefined) | 0.226
O=S(=O)(Cc1ccccc1)N1CCCC(c2nc(-c3ccc(F)cc3)no2)C1 (centres undefined) | -0.449
